# Assay outcomes (PubChem BioAssay)
# Cruzain noTriton – blocks cruzain activity in detergent-free assay | P25779 | purified cruzain, Z-FR-AMC fluorescence, no detergent | Potency, µM, inactives show max response, negative = inhibition, usual class: inhibitors | 200,000 compounds, 2.3% hits | AID 1476;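 also: plate controls were enzyme without inhibitor for no effect and buffer without enzyme for full effect; nearly all actives have a fitted effect of over 40% in size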
# Target sequence (P25779 123-467 limits assumed): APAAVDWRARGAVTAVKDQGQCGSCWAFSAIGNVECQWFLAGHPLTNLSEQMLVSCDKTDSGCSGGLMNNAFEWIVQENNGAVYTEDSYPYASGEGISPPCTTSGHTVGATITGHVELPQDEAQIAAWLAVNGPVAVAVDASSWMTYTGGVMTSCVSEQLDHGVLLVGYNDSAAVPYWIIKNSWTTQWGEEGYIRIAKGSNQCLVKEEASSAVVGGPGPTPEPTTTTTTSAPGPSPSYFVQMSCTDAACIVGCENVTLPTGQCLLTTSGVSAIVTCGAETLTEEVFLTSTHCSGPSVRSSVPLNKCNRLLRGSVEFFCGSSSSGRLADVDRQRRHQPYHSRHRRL
#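 Detergent-free condition (0.00005% Triton X-100) in acetate buffer pH 5.5 with DTT. 1.5 nM enzyme and compound were pre-mixed 15 min, then 2 uM Z-FR-AMC substrate added; reaction progress from fluorescence change between first and third reads (60 s).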
# Cruzain Triton – cruzain (T. cruzi) inhibition with detergent; P25779; purified cruzain, Z-FR-AMC fluorescence, 0.01% Triton; Potency, µM, for the others: max response, negative = inhibition, usual class: inhibitors; 200,000 compounds, 0.43% hits; AID 1478;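 also: plate controls were neutral wells for no effect and buffer without enzyme for full effect; nearly all actives have a fitted effect of over 40% in size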
#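 Cruzain (1.5 nM) preincubated 15 min at RT with compound in 100 mM sodium acetate pH 5.5, 5 mM DTT, 0.01% Triton X-100. Reaction started with 2 uM Z-FR-AMC; AMC fluorescence (ex 360/em 450 nm) change over 60 s gave rate.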
# Numbers without * were called inactive; ? = inconclusive. The list is not random: actives were taken first. Their share in the collection is about 2.5%. Calls follow the shape of the dose curve; as a rule, active = well fitted curve in the direction sought with a large enough effect; inconclusive = small, poorly fitted or top-dose-only effect, or another doubt; inactive = no such curve, though single readings can be large; an effect the other way counts as inactive or inconclusive. Potency is read from the fitted curve at half-maximal effect.
SMILES,Cruzain noTriton,Cruzain Triton
Cc1ccc(N2CCN(S(=O)(=O)c3cc(C(=O)Nc4cc(Cl)cc(Cl)c4)ccc3F)CC2C)cc1 (centres undefined),2.5µM*,1%
CC(C)CN1CCc2nc(N3CCN(c4ncccn4)CC3)ncc2C1,4%,-2%
COc1ccc(CCNC(=O)c2cc3c(s2)-c2ccccc2OC3)cc1OC,?,-25%
CCCNC(=O)c1cc(-c2ccco2)on1,-15%,-3%
COc1ccc(-c2oc(NC(C)=O)c(C#N)c2-c2ccc(OC)cc2)cc1,16%,-9%
COc1ccc(NC(=O)CN2C(=O)C(C)N=C(c3ccccc3)c3ccccc32)cc1OC (centres undefined),?,-1%
O=C(O)[C@@H]1[C@H](C(=O)O)[C@]2(Cl)C(Cl)=C(Cl)[C@@]1(Cl)C2(Cl)Cl,5%,0%
CCC1(C)Cc2nc3[nH]c(=S)n(-c4ccc(C)cc4)c(=O)c3cc2CO1 (centres undefined),20µM*,1%
C[C@@]12C[C@H](O)C3[C@H](CCC4=CC(=O)CC[C@]43C)[C@H]1CC[C@@H]2c1csc(N)n1 (some centres undefined),-3%,-1%
Cc1ccc(S(=O)(=O)N2CCc3cc(C(=O)Nc4c(C)cccc4C(C)C)ccc32)cc1,?,-1%
Cc1cc(NC(=O)CSc2nc(C(C)C)nc3sc(C)c(C)c23)no1,11%,1%
COc1ccccc1NC(=O)CSc1nnc(-c2nonc2NC(C)=O)n1-c1ccccc1,?,-4%
CCOc1ccccc1Nc1nc(-c2sc(NC(=O)c3ccc([N+](=O)[O-])cc3)nc2C)cs1,6.3µM*,1%
O=C(c1ccccc1)c1ccc(OCCCN2CCCCC2)cc1,7%,4%
O=C(Nc1ccc(N2CCOCC2)c(Cl)c1)c1cc2ccccc2o1,4%,-8%
CCCCOc1ccc(CNC(=O)CCCN2C(=O)CSc3c2c(C)nn3-c2ccccc2)cc1,?,-9%
CC1(C)c2ssc(=S)c2-c2ccccc2N1C(=O)c1ccco1,?,-4%
CCOC(=O)C1CCN(C(=O)CN2c3ccc(C(C)C)cc3-c3ccccc3S2(=O)=O)CC1,?,-1%
Cc1ccccc1-n1c(SCC(=O)N/N=C/C=C/c2ccccc2[N+](=O)[O-])nc2ccccc2c1=O,?,-1%
COc1ccc(-n2nc3ccc(NC(=O)c4c(OC)cccc4OC)cc3n2)cc1,-6%,5%
COc1ccc(-c2csc3nc(-c4cccnc4)nc(N4CCC(C(N)=O)CC4)c23)cc1OC,?,25µM*
Cc1cc(C)c2nc(NNC(=O)c3ccc(S(=O)(=O)N4CCc5ccccc5C4)cc3)sc2c1,6.3µM*,3%
COc1ccc(-c2cn3c(n2)sc2cc(C(=O)NC4CCCCCC4)ccc23)cc1,-8%,-5%
CCOC(=O)C1=C(C)N=C2c3ccccc3C(=O)C2C1c1ccc(Cl)cc1 (centres undefined),-7%,-5%
C#CCn1c(=NC(=O)c2ccc(S(=O)(=O)N3CCc4ccccc4C3)cc2)sc2cc(S(N)(=O)=O)ccc21,10µM*,-22%
SMILES,Cruzain noTriton,Cruzain Triton
Cc1ccc(NC(=O)CN2C(=O)C(C)(C)c3cc(S(=O)(=O)N4CCCCC4)ccc32)c(Br)c1,3%,0%
CCCn1c(SCc2nc(-c3ccccc3C)no2)nnc1-c1ccc(Cl)cc1,-5%,-8%
Cc1ccc(NC(=S)/C(=C(\[O-])c2ccc(C)c([N+](=O)[O-])c2)[n+]2ccccc2)cc1C,25µM*,-6%
Cc1cc(/C=N\NC(=O)CC(=O)NC2CCCCC2)c(C)n1-c1ccc(Cl)c(Cl)c1,-2%,-6%
CCOC(=O)C(C(=O)c1ccccc1)[C@H](CCc1ccccc1)NC(=O)OC (some centres undefined),2%,-1%
Nc1nc2nccc(-c3ccc(Cl)cc3)n2n1,-75%,25µM*
O=C(Nc1ccccc1)c1ccc(OC(=O)c2cc3ccccc3o2)cc1,13µM*,8%
CSc1ccc(/C=C(/NC(=O)c2ccc(C)cc2)C(=O)Nc2cccc(F)c2)cc1,20µM*,-1%
O=C(Nc1ccc2c(c1)oc1ccccc12)c1ccc2c(c1)OCO2,?,-1%
Cc1cccc(NC(=O)c2ccc(-c3nc(CSc4ccccc4)c(C)o3)cc2)c1C,?,-5%
CCOC(=O)c1ccc(N2C(=O)c3n[nH]c(-c4cccs4)c3C2c2ccc(C)cc2)cc1 (centres undefined),-8%,-2%
COc1ccc(C(=O)Nc2nnc(SCc3cc(=O)n4cccc(C)c4n3)s2)cc1,0%,1%
Cc1ccc2ccc3cc(C(=O)N4CCN(c5ccccc5F)CC4)nc3c2[nH]1,-22%,-2%
CCC(/C=C/C(C)C1CCC2C3CCC4=CC(=O)CC[C@@]4(C)C3CC[C@@]12C)C(C)C (some centres undefined),5%,-1%
CSCC[C@H](NC(=O)c1ccc(Cl)c([N+](=O)[O-])c1)c1nc2ccccc2[nH]1,-9%,14µM*
Cc1ccc2nc(SCC(=O)NCc3ccco3)c(C#N)cc2c1,25µM*,2%
CCCNC(=O)Nc1cc(C(=O)NCc2cccc(OCC)c2)ccc1N1CCCC1,10%,-3%
O=C(CCCN1C(=O)/C(=C/c2cccc(Br)c2)SC1=S)Nc1ccccn1,25µM*,-4%
C=C(C)[C@H]1CC[C@]2(CO)CC[C@]3(C)[C@@H](CC[C@H]4[C@@]5(C)CC[C@@H](O)C(C)(C)[C@@H]5CC[C@@]43C)[C@H]12,-16%,-2%
CC1=CC(C)(C)NC(=S)N1c1ccc(C)cc1,1%,-2%
COc1cc(OC)cc(-c2nc3ccccc3c(=O)n2OC(=O)c2ccccc2C)c1,-4%,-5%
Cc1n[nH]c(=S)n1/N=C/c1ccc(OCc2ccc(Cl)cc2Cl)cc1,-14%,-2%
COc1ccc(-c2csc(-c3c(N)c(C(=O)c4ccccc4)n4ccccc34)n2)cc1OC,-12%,-3%
COc1cc(CN(C(=O)c2ccc(Cl)cc2)C2CCS(=O)(=O)C2)cc(OC)c1OC (centres undefined),3%,0%
CC(C)c1ccc(NC(=O)C2CCN(S(=O)(=O)c3cccc4nsnc34)CC2)cc1,-5%,-1%
SMILES,Cruzain noTriton,Cruzain Triton
Cc1cc(NC(=O)CSc2ncnc3sc4c(c23)CCC(C)C4)no1 (centres undefined),5µM*,5%
COc1ccc(-n2c(C)cc(C(=O)COC(=O)c3cc(NC(=O)c4cccs4)c(OC)c(OC)c3)c2C)cc1,?,1%
COc1ccc(-c2nsc(NC(=O)c3cccc(OC)c3)n2)cc1,0%,-7%
CCOC(=O)CN1C=C(c2ccc3ccccc3n2)C(C[N+](=O)[O-])c2ccccc21 (centres undefined),25µM*,-4%
C=C(C)[C@@H]1CCC2(C(=O)O)CC[C@]3(C)[C@H](CC[C@@H]4[C@@]5(C)CCC(=O)C(C)(C)[C@@H]5CC[C@]43C)[C@@H]12 (some centres undefined),5µM*,2%
Cc1oc2ccc(O)c(CN3CCOCC3)c2c1C(=O)Nc1ccc(C(C)C)cc1,-9%,-7%
COc1ccccc1/C=C/C(=C1/C(=O)N(c2ccccc2)N=C1C)c1ccc(C)cc1,25µM*,-4%
Cc1ccc2nc(NC(=O)C3CCN(S(=O)(=O)c4cccc5nsnc45)CC3)sc2c1,?,-6%
COC(=O)CSc1ncc2c(n1)-c1ccccc1N(Cc1ccccc1C)S2(=O)=O,13µM*,0%
CCNC(=S)N/N=C/c1cn(Cc2ccccc2F)c2ccccc12,?,-2%
O=C(Nc1ccc(Cl)c(Cl)c1)Nc1nnc(CC2=CCCCC2)s1,25µM*,-1%
Cc1ccc(NC(=O)CN2C(=O)S/C(=C\C(=O)Nc3ccc(Cl)cc3)C2=O)cc1,10µM*,0%
CCOc1ccc(NC(=O)CSc2nnc3c(C)cc4ccccc4n23)cc1,1%,2%
Cc1ccc2nc(SCC(=O)NCc3cccs3)c(C#N)cc2c1,10µM*,6%
CCCn1c(=N)c(C(=O)NCC2CCCO2)cc2c(=O)n3cccc(C)c3nc21 (centres undefined),?,32µM*
